Data from PubChem BioAssay.
Calls of active or inactive are those of the source. How the calls were made is not given here.

These compounds were tested on Aerobactin synthetase IucA (Klebsiella pneumoniae hvKP1) (assay: IucA enzyme inhibition, primary screen, biochemical, Spectrum library (AID 1346200;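 further: 100% = wells without compound and 0% = wells lacking enzyme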)). Details: malachite green pyrophosphate, A620, at 8 µM, hits give low values.

| SMILES | activity remaining |
| --- | --- |
| COc1cc(/C=C/C(=O)N2CCC=CC2=O)cc(OC)c1OC | 95.4% (inactive) |
| CN(C(=O)C(Cl)Cl)c1ccc(OC(=O)c2ccco2)cc1 | 96.4% (inactive) |
| NC(=O)c1cccnc1 | 109% (inactive) |
| O=C(O)[C@@H](S)[C@@H](S)C(=O)O | 49.3% (active) |
| CC(C)C1CCC(C(=O)N[C@@H](Cc2ccccc2)C(=O)O)CC1 (some centres undefined) | 118% (inactive) |
| C=CC(N)CCC(=O)O (centres undefined) | 119% (inactive) |
| CC(C(=O)O)c1ccc(C(=O)c2cccs2)cc1 (centres undefined) | 104% (inactive) |
| COc1ccc(CC(=O)c2ccc(O)cc2O)cc1 | 111% (inactive) |
| S=P(N1CC1)(N1CC1)N1CC1 | 89.8% (inactive) |
| C[C@]12CCC3c4ccc(OC(=O)c5ccccc5)cc4CCC3C1CCC2=O (some centres undefined) | 116% (inactive) |
| O=C(O)CCC(=O)Nc1ccc(S(=O)(=O)Nc2nccs2)cc1 | 116% (inactive) |
| COc1cccc(O)c1O | 110% (inactive) |
| NC(=O)c1ncn(C2O[C@H](CO)[C@@H](O)[C@H]2O)c1N (some centres undefined) | 99.1% (inactive) |
| CC(=O)O[C@@H]1CC2C(C)(C)[C@H](O)CC[C@]2(C)C2CC[C@@]3(C)[C@H](c4ccoc4)OC(=O)C4OC43[C@@]21C (some centres undefined) | 122% (inactive) |
| CC(C)c1c(C(=O)c2ccccc2)c(-c2ccccc2)c(-c2ccc(F)cc2)n1CC[C@@H](O)C[C@@H](O)CC(=O)O | 116% (inactive) |
| C=C1C(=O)O[C@@H]2C3OC3(C)CC/C=C(\C)CC[C@@H]12 (some centres undefined) | 105% (inactive) |
| COc1ccc(-c2cc(=O)c3ccccc3o2)cc1OC | 109% (inactive) |
| C[C@H](CCC(=O)O)[C@H]1CCC2C3C(CC[C@@]21C)[C@@]1(C)CC[C@@H](O)C[C@H]1C[C@@H]3O (some centres undefined) | 105% (inactive) |
| C[C@@H]1O[C@@H](OC[C@H]2OC(Oc3c(-c4ccc(O)c(O)c4)oc4cc(O)cc(O)c4c3=O)[C@H](O)[C@@H](O)[C@@H]2O)[C@H](O)[C@H](O)[C@H]1O (some centres undefined) | 101% (inactive) |
| Cc1cc(O)cc(=O)o1 | 116% (inactive) |

| SMILES | activity remaining |
| --- | --- |
| CC1=C(C(=O)O)N2C(=O)[C@@H](NC(=O)C(N)c3ccc(O)cc3)[C@H]2SC1 (some centres undefined) | 103% (inactive) |
| CC1(C)C=CC(=O)[C@@]2(C)C1CC(=O)[C@]1(C)C2CC[C@@]2(C)[C@H](c3ccoc3)OC(=O)C3OC321 (some centres undefined) | 123% (inactive) |
| O=C(O)/C=C(\CC(=O)O)C(=O)O | 89.8% (inactive) |
| O[N+]1=CC=CCC1=S.On1ccccc1=S.[Zn] | 92.5% (inactive) |
| O=C(O)c1ccccc1 | 115% (inactive) |
| O=S(=O)(O)CCS | 118% (inactive) |
| CC(C(=O)O)[C@H]1CCC2C3CC=C4C[C@@H](O)CC[C@]4(C)C3CC[C@@]21C (some centres undefined) | 98.4% (inactive) |
| COC1C(O)C(O)C(O)[C@@H](O)C1O (some centres undefined) | 106% (inactive) |
| COC1C(O)C(O[C@H]2CC[C@]3(C=O)C4C(CC[C@]3(O)C2)[C@@]2(O)CC[C@H](C3=CC(=O)OC3)[C@@]2(C)C[C@H]4OC(C)=O)OC(C)C1OC(C)=O (some centres undefined) | 122% (inactive) |
| COc1cc(OC)cc(OC)c1 | 117% (inactive) |
| COc1ccc(-c2coc3cc(OC(C)=O)cc(OC(C)=O)c3c2=O)cc1 | 92.5% (inactive) |
| NC(CSCSCC(N)C(=O)O)C(=O)O (centres undefined) | 95.5% (inactive) |
| CC(C)Cc1ccc(C(C)C(=O)O)cc1 (centres undefined) | 90.9% (inactive) |
| Nc1c2ccccc2nc2ccccc12 | 118% (inactive) |
| O=C(O[C@@H]1Cc2c(O)cc(O)cc2O[C@@H]1c1cc(O)c(=O)c2c(O)c(O)cc([C@H]3Oc4cc(O)cc(O)c4C[C@H]3OC(=O)c3cc(O)c(O)c(O)c3)c2c1)c1cc(O)c(O)c(O)c1 | 108% (inactive) |
| CC(=O)[C@H]1CCC2C3CC=C4C[C@@H](O)CC[C@]4(C)C3CC[C@@]21C (some centres undefined) | 99.4% (inactive) |
| C[C@@H]1O[C@@H](O[C@H]2[C@@H](Oc3cc(O)c4c(c3)O[C@H](c3ccc(O)cc3)CC4=O)O[C@H](CO)[C@@H](O)[C@@H]2O)[C@H](O)[C@H](O)[C@H]1O | 117% (inactive) |
| COC1C=CC23c4cc5c(cc4CN(C[C@H]2O)[C@@H]3C1)OCO5 (some centres undefined) | 110% (inactive) |
| O=C1NS(=O)(=O)c2ccccc21 | 102% (inactive) |
